Tests used:
CHO = test: % viability of CHO cells (MTT); higher = less toxic; conditions: 48 h
Procedure, shortened: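 After overnight attachment of CHO cells seeded at 10^6 cells/well in 200 µL, the medium was exchanged for fresh medium holding compound at 2 or 20 µM. Exposure lasted 48 h. Survival was read with the colorimetric tetrazolium (MTT) assay and expressed as percent of untreated cells.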

HepG2-A16-CD81 = test: % inhibition of HepG2 viability (CellTiter-Glo); higher = more toxic; conditions: 5 µM
[1] = tested on: Plasmodium falciparum NF54 stage IV/V gametocytes; test: % inhibition of gametocyte viability (PrestoBlue); higher = more inhibition; conditions: 48 h
Procedure, shortened: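 Compound at 1 or 5 µM was incubated with Stage IV/V NF54 gametocytes (2% gametocytaemia, 5% haematocrit) for 48 h at 37 °C, stationary and hypoxic. A 2 h PrestoBlue step followed, with fluorescence read at 612 nm on transferred supernatant. Inhibition of gametocyte viability, in percent, was normalised to vehicle and kill controls from a single run.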

[2] = tested on: Plasmodium falciparum NF54 asexual blood stage; test: % inhibition of asexual blood stage proliferation (pLDH); higher = more inhibition; conditions: 72 h
Procedure, shortened: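 Compound was tested at 2 or 20 µM against Plasmodium falciparum NF54 ring stages (1% haematocrit, 2% parasitaemia) for 72 h at 37 °C in 4% CO2, 3% O2 and 93% N2. Survival was read at 620 nm with the parasite lactate dehydrogenase assay, and inhibition of asexual proliferation was given as a percentage of controls.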

[3] = tested on: Plasmodium falciparum NF54 stage IV/V gametocytes; test: % inhibition of gametocyte viability (ATP bioluminescence); higher = more inhibition; conditions: 24 h
Procedure, shortened: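 Compound at 1 or 5 µM was tested on stage IV/V NF54 gametocytes, enriched on density gradients and plated at 30,000 per well in 96-well plates. After 24 h at 37 °C, ATP was quantified by Promega BacTiter Glo bioluminescence. Values are percent inhibition of gametocyte viability from one run, normalised to controls.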

[4] = tested on: Plasmodium falciparum NF54 stage IV/V gametocytes; test: % inhibition of gametocyte viability (luciferase reporter); higher = more inhibition; conditions: 48 h
Procedure, shortened: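 Stage IV/V gametocytes of the NF54-Pfs16-GFP-Luc line (2% gametocytaemia, 2% haematocrit) were exposed to compound at 1 or 5 µM. Incubation was 48 h at 37 °C, stationary and hypoxic. Luminescence was read on 30 µL lysate plus 30 µL Promega luciferin substrate on a GloMax-Multi+ reader with 10 s integration. Percent inhibition was normalised to DMSO and kill controls from a single run.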

[5] = tested on: Plasmodium berghei ANKA liver stage in HepG2-A16-CD81; test: % inhibition of liver stage parasite viability (luciferase); higher = more inhibition; conditions: 5 µM; 48 h
Procedure: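 Single-concentration screen of the MMV Pandemic Response Box. P. falciparum NF54 asexual blood stages: pLDH assay, 72 h at 37 °C, 2 and 20 µM, n=2. Stage IV/V gametocytes (NF54): luciferase reporter (NF54-Pfs16-GFP-Luc, 48 h), ATP bioluminescence (24 h) and PrestoBlue (48 h) at 1 and 5 µM, n=1. P. berghei liver stage (luciferase in HepG2-A16-CD81, 48 h post infection) at 5 µM, n=4. All normalised to DMSO and kill controls as % inhibition.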
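Wherever % inhibition of HepG2 viability (CellTiter-Glo) is given: HepG2-A16-CD81 hepatoma cells plated as in the liver-stage assay but without sporozoites, with DMSO wells as negative and 25 µM puromycin as positive control.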

| Structure (SMILES) | % viability of CHO cells (CHO; 2 µM) [%] | % viability of CHO cells (CHO; 20 µM) [%] | % inhibition of HepG2 viability (HepG2-A16-CD81) [%] | % inhibition of gametocyte viability ([1]; 1 µM) [%] | % inhibition of gametocyte viability ([1]; 5 µM) [%] | % inhibition of asexual blood stage proliferation ([2]; 2 µM) [%] | % inhibition of asexual blood stage proliferation ([2]; 20 µM) [%] | % inhibition of gametocyte viability ([3]; 1 µM) [%] | % inhibition of gametocyte viability ([3]; 5 µM) [%] | % inhibition of gametocyte viability ([4]; 1 µM) [%] | % inhibition of gametocyte viability ([4]; 5 µM) [%] | % inhibition of liver stage parasite viability [5] [%] |
| --- | --- | --- | --- | --- | --- | --- | --- | --- | --- | --- | --- | --- |
| NCCCc1ccccc1C(=O)Nc1ncc([N+](=O)O)s1 | 104 | 62.7 | 0.282 | 32.9 | 23.9 | -16.4 | -1.52 | 0.0401 | < 0 | < 0 | < 0 | 7.1 |
| Cc1onc(-c2ccccc2Cl)c1C(=O)N[C@@H]1C(=O)N2[C@@H]1SC(C)(C)[C@@H]2C(=O)O | 126 | 143 | -1.54 | < 0 | 30.1 | 8.35 | -0.0824 | < 0 | < 0 | < 0 | 7.91 | 17.1 |
| Cc1nc2ccc(Oc3ccccc3)cc2c2c1CCN2CCc1ccccc1 | 77.5 | -1.21 | 2.52 | 1.5 | 60 | 75.9 | 110 | 20.1 | 93.2 | 33 | 63.3 | 27 |
| Cc1cccc(CC(=O)N[C@H]2CCOC2=O)c1 | 95.4 | 98.6 | 5.04 | < 0 | 21.6 | 35.3 | 53.6 | < 0 | < 0 | < 0 | 5.44 | 4.19 |
| FC(F)(F)Oc1ccc(Nc2ccc3cccc(Cl)c3n2)cc1 | 101 | 86.1 | 0.506 | 16.2 | < 0 | 31 | 98 | 4.02 | < 0 | < 0 | < 0 | 18 |
| CC(C)N(c1cc(-c2ccccc2)sc1C(=O)O)C(=O)[C@H]1CC[C@H](C)CC1 | 91.8 | 103 | -2.07 | 18.3 | 14.3 | 28.8 | 44.9 | 4.36 | < 0 | 4.34 | < 0 | 20.5 |
| C[C@H](Cn1cnc2c(N)ncnc21)OCP(=O)(O)O | 89.8 | 99.9 | -1.34 | 10.5 | 17.7 | -36.5 | 46.2 | 5.56 | < 0 | 9.2 | < 0 | 9.32 |
| Nc1cnn(C2OC(CO)C(O)C2O)c(=O)n1 (configuration not stated) | 109 | 110 | 9.61 | < 0 | 12.5 | 61.7 | 38.4 | 3.6 | < 0 | 4.96 | 6.45 | -44.9 |
| CC1CN(c2ncnc3c2c(-c2ccccc2)cn3-c2ccc(F)cc2)CC(C)O1 (configuration not stated) | 82.6 | 122 | 6.07 | 17.3 | 1.77 | 75.6 | 95.5 | < 0 | < 0 | < 0 | < 0 | 37.1 |
| Cc1c(F)cccc1NC(=O)Nc1ccc(Cl)c(S(=O)(=O)[C@H]2CCCNC2)c1O | 115 | 118 | -8.8 | < 0 | < 0 | 15.9 | 41.5 | 8.93 | < 0 | 0.356 | < 0 | 13.1 |
| CN(Cc1ccc(C(C)(C)C)cc1)Cc1cccc2ccccc12 | 92.4 | 110 | 2.12 | 7.34 | 8.91 | -5.03 | 71.1 | < 0 | < 0 | < 0 | < 0 | 10.2 |
